Laboratory results taken from ChEMBL document CHEMBL3433997, “St. Jude Leishmania screening dataset” (2016).

Experiments:
Type in all cases: functional
[1] = target: Solute carrier family 2, facilitated glucose transporter member 1 (Homo sapiens) (UniProt P11166); experiment: ST_JUDE_LEISH: Cytotoxicity at 2uM final concentration against transgenic Leishmania Mexicana promastigotes LmGLUT1 that are glucose transport deficient and complemented with the human glucose transporter GLUT1. Activity is measured by DNA content using SYBR green in vitro
Solute carrier family 2, facilitated glucose transporter member 1 (Homo sapiens), sequence (P11166 whole entry): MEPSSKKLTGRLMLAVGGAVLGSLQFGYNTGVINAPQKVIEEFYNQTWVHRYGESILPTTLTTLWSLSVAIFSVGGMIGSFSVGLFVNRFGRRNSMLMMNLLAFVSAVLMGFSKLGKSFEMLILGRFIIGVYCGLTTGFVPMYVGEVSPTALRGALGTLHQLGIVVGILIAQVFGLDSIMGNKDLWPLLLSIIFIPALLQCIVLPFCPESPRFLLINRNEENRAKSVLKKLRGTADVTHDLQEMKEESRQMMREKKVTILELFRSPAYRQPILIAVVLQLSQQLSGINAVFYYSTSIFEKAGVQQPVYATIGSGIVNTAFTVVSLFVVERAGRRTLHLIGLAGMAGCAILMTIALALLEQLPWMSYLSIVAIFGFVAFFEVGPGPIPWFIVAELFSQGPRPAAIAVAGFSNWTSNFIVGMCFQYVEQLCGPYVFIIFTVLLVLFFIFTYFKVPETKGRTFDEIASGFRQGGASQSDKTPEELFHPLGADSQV

[2] = target: Hexose transporter 1 (Plasmodium falciparum) (UniProt O97467); experiment: ST_JUDE_LEISH: Cytotoxicity at 2uM final concentration against transgenic Leishmania Mexicana promastigotes LmPfHT that are glucose transport deficient and complemented with the Plasmodium falciparum hexose transporter. Activity is measured by DNA content using SYBR green in vitro
[3] = target: Glucose transporter (Leishmania mexicana) (UniProt O61059); experiment: ST_JUDE_LEISH: Cytotoxicity at 2uM final concentration against transgenic Leishmania Mexicana promastigotes LmGT2 that are glucose transport deficient and complemented with the L. Mexicana glucose transporter 2. Activity is measured by DNA content using SYBR green in vitro

Compound | inhibition [1] [%] | inhibition [2] [%] | inhibition [3] [%]
O=C(NC1CCC(CCN2Cc3cccc(F)c3C2)CC1)c1cccc(-c2cccnc2)c1 (stereo unspecified) | 0.7 | 1.22 | -1.89
Cc1nc2nc(N)nc(N)c2c(C)c1Cc1ccc(N)cc1 | 3.4 | 8.1 | 1.88
CCOC(=O)c1cc2c(CCN3C(=O)c4ccccc4C3=O)cn(C)c2cc1-c1ccncc1 | 93 | 91 | 90.9
CCOC(=O)c1[nH]c2ccc(F)cc2c1NC(=O)CN1CCN(c2cccc(C(F)(F)F)c2)CC1 | 0.03 | 0.43 | -2.97
O=C(NC1CCN(Cc2ccc(Cl)cc2)CC1)c1cn(-c2ccccc2)nc1-c1cccnc1 | 1.12 | 0.95 | 1.49
CCCCCCn1c(Sc2ccc(C#N)c([N+](=O)[O-])c2)nnc1-c1cccs1 | 5.52 | 6.91 | -0.09
O=S(=O)(Nc1cccc(CCN2CCC(N3CCCCC3)CC2)c1)c1ccc(Oc2ccccc2)nc1 | 3.37 | 4.85 | 5.38
Cc1ccc(NC(=O)c2cc(Br)cc(N3CCCN(C)CC3)c2)cc1F | -0.54 | 0.36 | -1.29
Cc1cccc2nc(-c3ccc(-c4cccc(CN5CCC(C(N)=O)CC5)c4)s3)[nH]c12 | -1.68 | 2.17 | 1.29
CC(CN(C)C)C(=O)Nc1ccc(-c2ccc(-c3nc4ccccc4[nH]3)s2)cc1 (stereo unspecified) | 2.59 | 3.52 | 6.24
COc1ccc2nccc(NCC3(O)CCC(NCc4ccc5c(n4)NC(=O)CS5)CC3)c2n1 (stereo unspecified) | 4.33 | 3.51 | 4.28
COc1ccc2nccc([C@@H](O)CN3CCC(NCc4nc5ccccc5s4)CC3)c2c1 | 4.29 | 6.41 | -0.69
Oc1ccccc1CCNCC1CCc2ccccc2C1 (stereo unspecified) | -0.47 | -0.01 | 0.73
O=C(/C=C/c1ccc(Cl)c(Cl)c1)N1CCC(CNCc2cccc3cc[nH]c23)CC1 | 1.64 | 0.75 | 1.48
CCn1c(-c2nonc2N)nc2c(-c3cccc(NC(=O)Nc4cccc(Cl)c4)c3)ncc(OCCCN)c21 | 4.22 | 3.86 | 2.75
Cc1cc(Nc2ncc3c(n2)N(C2CCC2)CC3)ccc1N1CCN(C)CC1 | 0.65 | 1.15 | 1.26
CCCN(Cc1nnc(-c2ccco2)o1)C(=O)C1CCCN(C(=O)c2ccc(Cl)cc2)C1 (stereo unspecified) | 1.85 | 0.73 | -0.96
Cc1cc(Nc2cccc(C(F)(F)F)c2)nc(Nc2cccc(C(F)(F)F)c2)n1 | 4.73 | 4.81 | -0.49
Cc1ccccc1C1CCN(C2CCC(NC(=O)/C=C/c3c[nH]c4ccccc34)CC2)CC1 (stereo unspecified) | 2.31 | 0.84 | -0.41
COC(=O)c1cccc(NC(=O)NC2CCN(c3ccnc(Nc4ccc(OC)cc4)n3)C2)c1 (stereo unspecified) | 0.29 | 0.86 | 0.1
Cc1cc(OCCCN2CCC(NC(=O)c3ccc(Br)cc3)C2)c2ccccc2n1 (stereo unspecified) | 24.3 | 19.2 | 13.4
CCC[C@@H]([C@@H](CC1CCC(C)CC1)C(=O)N[C@@H](CO)C(=O)Nc1nccs1)N(O)C=O (stereo partly specified) | 1.25 | 2.18 | 1.54
COc1cc(-c2nc(-c3ccncc3)c(-c3ccc4c(c3)CCC4=NO)[nH]2)ccc1OCCN1CCN(C)CC1 | 6.6 | 6.49 | 5.31
Cc1ccc(-n2c(=O)c3cccnc3n2CC(=O)Nc2cccc(C)c2C)cc1 | 8.07 | 5.98 | 7.74

Compound | inhibition [1] [%] | inhibition [2] [%] | inhibition [3] [%]
N#Cc1nc2ccc(OCCN(Cc3ccccc3C(F)(F)F)c3ccc(C#N)c(C(F)(F)F)c3)cc2s1 | 9.32 | 6.39 | 8.4
Oc1cc2c(cc1CN1CCN(Cc3cccs3)CC1)CCC2 | 0.97 | -0.33 | 2.76
CCC(C)(C)c1ccc(OCC(O)CN2CCCCC2)c(C(C)(C)CC)c1 (stereo unspecified) | 14.6 | 15.2 | 13.2
O=C(/C=C/c1ccc(Cl)c(Cl)c1)N1CCC(CN2CCC(Cc3c[nH]c4ccccc34)CC2)CC1 | 4.43 | 4.8 | 3.96
NC1=NC(CCc2ccccc2)N(c2ccc(Cl)cc2)C(N)=N1 (stereo unspecified) | 7.41 | 1.15 | 1.06
O=C(Nc1ccc(OC2CCN(Cc3ccc(F)cc3)C2)cc1)c1ccco1 (stereo unspecified) | 2.22 | 2.86 | 3.15
CCOC(=O)CCCc1cc(NC2CCN(C)CC2)nc(Nc2ccc(OC)cc2)n1 | -0.13 | 0.24 | 1.72
COc1ccc2ncc(F)c(CCN3CCC(NCc4cc5c(cn4)OCCS5)CC3)c2c1 | 57.8 | 66.5 | 80.3
O=C(N[C@@H](Cc1ccccc1)C(=O)NC1CCCc2ccccc21)c1ccc(O)c(-c2ccc(Cl)c(Cl)c2)c1 (stereo partly specified) | 0.59 | 0.41 | -0.1
Cc1cc(-c2ccc(O)c(CNC3CCCCC3)c2)cnc1N | 0.43 | 10.3 | 0.95
Cn1nc(-c2ccc(CNC3CCc4ccccc43)cc2)c2cnc(NCCCN3CCCC3)nc21 (stereo unspecified) | 7.46 | 13.8 | 8.91
O=C(NCCCCN1CC=C(c2ccc3c(c2OCC2CC2)CCCC3)CC1)c1ccc(-c2ccc(C(F)(F)F)cc2)cc1 | 5.41 | 5.39 | 5.23
COc1ccc2c(N/N=C/c3cccc([N+](=O)[O-])c3)cc(C)nc2c1 | 1.12 | 4.05 | 0.63
O=C(c1ccc(O)c(-c2cc(Cl)cc(Cl)c2)c1)N1CCCC1 | 1.89 | 0.9 | -0.96
CC(C)(C)c1ccc(CN2CCC(NC(=O)c3ccc(-c4cccc(Cl)c4)s3)CC2)cc1 | 11.2 | 8.67 | 7.09
COc1ccc2nccc(NC(=O)N3CCC(NCc4cc5ccccc5[nH]4)CC3)c2n1 | 13.2 | 16.9 | 2.89
CCc1nc(N)nc(N)c1-c1ccc(C(C)(C)C)cc1 | 13 | 3.45 | 0.88
CCC(O)(C#Cc1c(C)nc(N)nc1N)CC | 2.19 | 2.72 | -0.68
Cc1cccc(OCCCCON2C(=N)N=C(N)NC2(C)C)c1C | 0.1 | 0.14 | 1.69
CN1CCN(Cc2ccc(OCc3cccc(COc4ccc(CN5CCN(C)CC5)cc4I)c3)c(I)c2)CC1 | 1.53 | 0.72 | -0.68
Cc1ccc(NC(=O)c2ccc3ncccc3c2)cc1OC1CCN(Cc2ccc(F)cc2)C1 (stereo unspecified) | 1.19 | 0.73 | 1.26
NC(=O)c1cc2nc(Nc3ccc(F)cc3)nc(NC3CCC3)c2[nH]1 | 1.42 | 1.11 | -0.6
Cc1cc(N2CC=CCC2)nc(NC(=N)Nc2ccc(Cl)cc2)n1 | 6.87 | 7.74 | 6.89
CC(C)Oc1ccc2c(c1)OC(c1ccccc1)(C(F)(F)F)NC2=O (stereo unspecified) | 14.6 | 12.2 | 7.18

Compound | inhibition [1] [%] | inhibition [2] [%] | inhibition [3] [%]
O=C1CCCN1CCCNCc1ccc(-c2cccc(-c3nc4cc(C(F)(F)F)ccc4[nH]3)c2)cc1 | 1.71 | -0.32 | -0.5
COc1ccc(C2CC(=O)C3=C(C2)NC(C)=C(C(=O)OC2CCCC2)C3c2cccc(O)c2)cc1 (stereo unspecified) | 0.09 | 0.95 | -0.53
Cc1cc2ccc(/C=C/C(=O)NC3CCC(CCN4CCc5ccc(C#N)cc5CC4)CC3)cc2[nH]1 (stereo unspecified) | 4.47 | 5.55 | 2.92
COc1cc(NC(=O)c2cccs2)c(OC)cc1NC(=O)Nc1cccc(Cl)c1 | 3.28 | 3.25 | 2.28
O=C(Nc1ccc(S(=O)(=O)N2CCCCC2)cc1)c1cc(-c2cc(Cl)ccc2O)n[nH]1 | 6.03 | 6.9 | 4.71
Cc1nn(-c2ccccc2)nc1C(=O)NC1CCN(CCNC(=O)c2ccc(Cl)c(Cl)c2)CC1 | 0.92 | 2.53 | 1.85
Cc1cc(-c2cccc3c(NC(=O)N4CCc5cc6nccc(N7CCN8CCC[C@H]8C7)c6cc54)cccc23)cc(C)n1 | 4.48 | 2.56 | 1.59
Cc1cc(NC2CCCC2)nc(Nc2ccc(F)cc2)n1 | 8.81 | 7.56 | 0.46
C[C@H](NC(=O)[C@H](CCCCNC(=O)OC(C)(C)C)NC(=O)OC(C)(C)c1ccc(-c2ccccc2)cc1)C(=O)OCc1ccccc1 | 3.8 | 3.27 | 1.84
O=C(NCCN1CCCC1)c1cccc(-c2ccc(-c3nc4cc(C(F)(F)F)ccc4[nH]3)cc2)c1 | 1.29 | 0.34 | 0.32
O=C(NCCCCN1CCCC2c3cccc(O)c3CCC21)c1ccc(-c2ccccc2)cc1 (stereo unspecified) | 0.9 | -0.26 | -0.23
N#Cc1ccc(N2CCN(Cc3ccc(-c4ccc(-c5nc6ccccc6[nH]5)s4)cc3)CC2)nc1 | 6.79 | 6.18 | 2.59
c1ccc(Oc2ccc(Nc3ccnc4cc(-c5csc(CN6CCCCC6)n5)ccc34)cc2)nc1 | 0.24 | 1.27 | 0.89
c1cncc(CCNCc2cccc(-c3csc(-c4nc5ccccc5[nH]4)c3)c2)c1 | 4.04 | 4.06 | 2.64
Cc1cccc2nc(-c3ccc(-c4cccc(CNCCCNS(C)(=O)=O)c4)cc3)[nH]c12 | 0.32 | 0.24 | -0.36
O=C(NC1CCCCC1)c1csc(C2CCCN(C(=O)c3ccc(O)c(-c4cccc(C(F)(F)F)c4)c3)C2)n1 (stereo unspecified) | 0.87 | 1.44 | -0.33
COc1ccc(Nc2nc(NCc3cccc(NS(C)(=O)=O)c3)cc(-c3ccc(OC)cc3)n2)cc1 | 4.4 | 5.23 | 1.09
CCOc1ccc(C=CC(=O)Nc2ccc3nc(N4CCN(C)CC4)cc(C)c3c2)cc1OC | 3 | 3.77 | 1.18
CCCCCCN1CCCN(Cc2ccc(C(=O)Nc3ccc(C)c(F)c3)cc2)CC1 | 11.8 | 7.68 | 13.7
Nc1cccc(CNCc2cccc(-c3cccc(-c4nc5cc(F)ccc5[nH]4)c3)c2)c1 | 0.35 | 0.35 | -0.66
FC(F)(F)c1cccc(N=C(S)NN=Cc2ccccn2)c1 | -0.57 | 4.7 | 1.52
COc1cc(-c2ccccc2)ccc1C(=O)Nc1ccc2c(c1)N(C)CCC2 | 4.93 | 2.53 | 3.05
N#Cc1ccc(N(CCOc2ccc3c(c2)CCC(=O)N3)Cc2ccccc2C(F)(F)F)cc1C(F)(F)F | 7.14 | 4.94 | 5.81
Cc1nc(-c2nc(NCc3ccccn3)ncc2-c2ccsc2)sc1C | 6.64 | 5.22 | 5.82
